Where “and” joins values, the source holds several entries; their conditions need not be identical. Equal values may be shown once. Hit rate of the full screen: of about 5,500 compounds, about 2,000 (36%) were called active. Another 18% or so got no clear call; they are omitted. Cut-off read from the data, not from the text of the source: active = normalized growth mostly below about 0.91 (no sharp cut-off); inconclusive = no clear call, values can overlap the other calls; inactive = mostly above about 0.92. The list shows a part of the results.
Experiment: chemical genetic growth profiling, strain panel (AID 1159580);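 note: tested at 20 µM; growth read once vehicle control cultures reached saturation at 30 °C; 1 = growth at the plate median or of vehicle wells; lower values mean less growth of the strain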
Settings: growth OD
[1] = S. cerevisiae deletion strains, locus YAL013W, strain DEP1, hits give low values
[2] = S. cerevisiae deletion strains, locus YAL040C, strain CLN3, hits give low values
[3] = S. cerevisiae deletion strains, locus YDR150W, strain NUM1, hits give low values
[4] = S. cerevisiae deletion strains, locus YDR363W, strain ESC2, hits give low values
[5] = S. cerevisiae deletion strains, locus YER002W, strain NOP16, hits give low values
[6] = S. cerevisiae deletion strains, locus YGR229C, strain SMI1, hits give low values
[7] = S. cerevisiae deletion strains, locus YMR307W, strain GAS1, hits give low values
[8] = S. cerevisiae deletion strains, locus YNL153C, strain GIM3, hits give low values
[9] = S. cerevisiae deletion strains, locus YNL175C, strain NOP13, hits give low values
[10] = S. cerevisiae deletion strains, locus YNL197C, strain WHI3, hits give low values
[11] = S. cerevisiae deletion strains, locus YNL224C, strain SQS1, hits give low values
[12] = S. cerevisiae deletion strains, locus YNL322C, strain KRE1, hits give low values
[13] = S. cerevisiae deletion strains, locus YOR083W, strain WHI5 (second series), hits give low values

Measured: normalized growth

NC(=Nc1ccccc1)NC(=O)c1nc(Cl)c(N)nc1N
inactive: [1] 0.975 | [2] 0.997 | S. cerevisiae deletion strains, locus YCL061C, strain MRC1 (second series), hits give low values 1 | [3] 0.999 | [4] 0.973 | [5] 0.991 | [6] 1 | [7] 0.993 | [8] 0.986 | [9] 1.01 | [10] 1.01 | [11] 1 | [12] 0.992 | [13] 1

NC(N)=NC(=O)c1nc(Cl)c(N2CCCCCC2)nc1N
inactive: [1] 1.01 and 0.962 | [2] 1.09 | S. cerevisiae deletion strains, locus YBR021W, strain FUR4, hits give low values 1.02 | S. cerevisiae deletion strains, locus YBR229C, strain ROT2, hits give low values 1.01 | S. cerevisiae deletion strains, locus YCL029C, strain bik1, hits give low values 1.01 | S. cerevisiae deletion strains, locus YDL035C, strain GPR1, hits give low values 1 | S. cerevisiae deletion strains, locus YDL074C, strain BRE1, hits give low values 0.989 | S. cerevisiae deletion strains, locus YDL101C, strain DUN1, hits give low values 1.02 | S. cerevisiae deletion strains, locus YDL134C, strain PPH21, hits give low values 1.01 | S. cerevisiae deletion strains, locus YDL185W, strain tfp1, hits give low values 1.02 | S. cerevisiae deletion strains, locus YDL192W, strain arf1, hits give low values 1.01 | S. cerevisiae deletion strains, locus YDR101C, strain arx1, hits give low values 1 | [3] 1.01 | S. cerevisiae deletion strains, locus YDR162C, strain NBP2, hits give low values 1.03 | S. cerevisiae deletion strains, locus YDR318W, strain mcm21, hits give low values 1.01 | [4] 0.986 | S. cerevisiae deletion strains, locus YDR388W, hits give low values 1.01 | S. cerevisiae deletion strains, locus YDR502C, strain sam2, hits give low values 1.01 | S. cerevisiae deletion strains, locus YEL061C, strain CIN8, hits give low values 1.01 | [5] 1.02 | S. cerevisiae deletion strains, locus YER110C, hits give low values 1 | S. cerevisiae deletion strains, locus YER155C, strain BEM2, hits give low values 1.01 | S. cerevisiae deletion strains, locus YER167W, strain BCK2, hits give low values 1 | S. cerevisiae deletion strains, locus YGL078C, strain dbp3, hits give low values 1.02 | S. cerevisiae deletion strains, locus YGL086W, strain mad1, hits give low values 0.998 | S. cerevisiae deletion strains, locus YGL248W, strain PDE1, hits give low values 1.01 | S. cerevisiae deletion strains, locus YGR078C, strain PAC10, hits give low values 0.991 | S. cerevisiae deletion strains, locus YGR135W, strain pre9, hits give low values 0.995 | [6] 1.01 and 0.996 | S. cerevisiae deletion strains, locus YGR252W, strain gcn5, hits give low values 0.853 | S. cerevisiae deletion strains, locus YHR030C, strain SLT2, hits give low values 1.01 and 1.06 | S. cerevisiae deletion strains, locus YHR079C, strain IRE1 (second series), hits give low values 1.02 | S. cerevisiae deletion strains, locus YHR079C, strain IRE1, hits give low values 1.06 | S. cerevisiae deletion strains, locus YHR094C, strain hxt1, hits give low values 1.01 | S. cerevisiae deletion strains, locus YHR129C, strain ARP1, hits give low values 1 | S. cerevisiae deletion strains, locus YHR200W, strain rpn10, hits give low values 1.02 | S. cerevisiae deletion strains, locus YIL066C, strain RNR3, hits give low values 1.02 | S. cerevisiae deletion strains, locus YIL073C, strain SPO22, hits give low values 1.08 | S. cerevisiae deletion strains, locus YIL125W, strain kgd1, hits give low values 1.01 | S. cerevisiae deletion strains, locus YIR030C, strain dcg1, hits give low values 1.02 | S. cerevisiae deletion strains, locus YJL095W, strain BCK1, hits give low values 0.986 and 1.06 | S. cerevisiae deletion strains, locus YJL134W, strain LCB3, hits give low values 1.01 | S. cerevisiae deletion strains, locus YJL168C, strain set2, hits give low values 1.02 | S. cerevisiae deletion strains, locus YJL187C, strain SWE1 (second series), hits give low values 1.02 | S. cerevisiae deletion strains, locus YJR043C, strain POL32, hits give low values 0.982 | S. cerevisiae deletion strains, locus YJR066W, strain TOR1, hits give low values 1.02 | S. cerevisiae deletion strains, locus YJR075W, strain HOC1, hits give low values 0.988 | S. cerevisiae deletion strains, locus YKL009W, strain mrt4, hits give low values 0.999 | S. cerevisiae deletion strains, locus YKL068W, hits give low values 1.01 | S. cerevisiae deletion strains, locus YKL085W, strain MDH1 (second series), hits give low values 1.01 | S. cerevisiae deletion strains, locus YKL085W, strain MDH1, hits give low values 1.01 | S. cerevisiae deletion strains, locus YKL190W, strain CNB1, hits give low values 1.01 | S. cerevisiae deletion strains, locus YKR001C, strain vps1, hits give low values 1.02 | S. cerevisiae deletion strains, locus YLR039C, strain RIC1, hits give low values 1.14 | S. cerevisiae deletion strains, locus YLR058C, strain SHM2, hits give low values 1.02 | S. cerevisiae deletion strains, locus YLR102C, strain apc9, hits give low values 1.01 | S. cerevisiae deletion strains, locus YLR113W, strain HOG1, hits give low values 0.973 | S. cerevisiae deletion strains, locus YLR262C, strain YPT6, hits give low values 1.16 | S. cerevisiae deletion strains, locus YLR268W, strain sec22, hits give low values 1.02 | S. cerevisiae deletion strains, locus YLR330W, strain CHS5, hits give low values 1.02 | S. cerevisiae deletion strains, locus YLR342W, strain FKS1 (second series), hits give low values 0.887 | S. cerevisiae deletion strains, locus YLR371W, strain rom2, hits give low values 1.03 | S. cerevisiae deletion strains, locus YLR418C, strain cdc73, hits give low values 0.91 | S. cerevisiae deletion strains, locus YML016C, strain PPZ1, hits give low values 1.01 | S. cerevisiae deletion strains, locus YML032C, strain rad52, hits give low values 1.01 | S. cerevisiae deletion strains, locus YML124C, strain tub3, hits give low values 1.01 | S. cerevisiae deletion strains, locus YMR078C, strain ctf18, hits give low values 1.01 | S. cerevisiae deletion strains, locus YMR223W, strain ubp8, hits give low values 0.999 | S. cerevisiae deletion strains, locus YMR263W, strain SAP30, hits give low values 1.01 and 0.995 | [7] 0.88 | S. cerevisiae deletion strains, locus YNL067W, strain RPL9B, hits give low values 1 | S. cerevisiae deletion strains, locus YNL128W, strain TEP1, hits give low values 1.02 | [8] 1.01 and 0.97 | [9] 1.03 | S. cerevisiae deletion strains, locus YNL183C, strain NPR1, hits give low values 1.02 | [10] 1.07 | [11] 1.01 | S. cerevisiae deletion strains, locus YNL233W, strain BNI4, hits give low values 1 | S. cerevisiae deletion strains, locus YNL250W, strain rad50, hits give low values 1.01 | S. cerevisiae deletion strains, locus YNL271C, strain bni1, hits give low values 1.02 | S. cerevisiae deletion strains, locus YNL298W, strain CLA4, hits give low values 1 | S. cerevisiae deletion strains, locus YNL307C, strain MCK1, hits give low values 0.989 | [12] 1.01 | S. cerevisiae deletion strains, locus YNR052C, strain pop2, hits give low values 1.02 | S. cerevisiae deletion strains, locus YOL006C, strain TOP1, hits give low values 0.995 | S. cerevisiae deletion strains, locus YOL147C, strain pex11, hits give low values 1 | S. cerevisiae deletion strains, locus YOR061W, strain CKA2, hits give low values 1.01 | S. cerevisiae deletion strains, locus YOR069W, strain VPS5, hits give low values 1.01 | [13] 0.979 | S. cerevisiae deletion strains, locus YOR136W, strain idh2, hits give low values 1.02 | S. cerevisiae deletion strains, locus YOR144C, strain elg1, hits give low values 1.01 | S. cerevisiae deletion strains, locus YOR184W, strain ser1, hits give low values 1.02 | S. cerevisiae deletion strains, locus YOR231W, strain MKK1, hits give low values 1.02 | S. cerevisiae deletion strains, locus YOR316C, strain cot1, hits give low values 1.01 | S. cerevisiae deletion strains, locus YPL055C, strain LGE1, hits give low values 1.01 and 0.902 | S. cerevisiae deletion strains, locus YPL241C, strain CIN2, hits give low values 1.01 | S. cerevisiae deletion strains, locus YPL256C, strain CLN2, hits give low values 1.09 | S. cerevisiae deletion strains, locus YPR119W, strain clb2, hits give low values 1.01 | S. cerevisiae deletion strains, locus YPR141C, strain kar3, hits give low values 1.02 | S. cerevisiae deletion strains, locus YPR163C, strain tif3, hits give low values 1.02 | S. cerevisiae deletion strains, locus YPR167C, strain met16, hits give low values 1.01 | S. cerevisiae deletion strains, strain wtn01, hits give low values 1.01 | S. cerevisiae strains, strain wild type, hits give low values 1.01
active: S. cerevisiae deletion strains, locus YOL012C, strain htz1 2.1 [resistant]
